Results on 34 molecules are retold here after PubChem BioAssay AID1259416 (Broad Institute, 2018).

Hit rate of the full screen: of about 69,000 compounds, about 2,600 (3.8%) were called active. Rule as the data show it: active = activity change below about -70% (passing the limit was not always enough); inconclusive = no clear call, values can overlap the other calls. Only a selection was taken, and actives are over-represented in it overall.

The assay in a line: T. gondii growth inhibition with IFN-gamma, primary screen, cell-based (AID 1259416).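 Also: host cells are HeLa cells infected with Toxoplasma gondii.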 The settings on record: Toxoplasma gondii growth in IFN-gamma-treated host cells; hits give low values; concentration not given here.
In the case of `CN(C)S(=O)(=O)c1ccc2c(c1)cc(C(=O)NCCC1=CCCCC1)n2Cc1ccncc1`, the activity change, negative = inhibition is -54.8% (inactive).

For `O=C(CCCn1cnnn1)N1CCc2onc(-c3cccc(F)c3)c2C1`, the activity change, negative = inhibition was -6.14% (inactive).

On to `CC(C)NC(=O)N(C)C[C@H]1Oc2c(NS(=O)(=O)c3cccs3)cccc2C(=O)N([C@H](C)CO)C[C@H]1C`, for which the activity change, negative = inhibition is -14.3% (inactive).

As to `O=C1CCCN1CC1CN(Cc2ccccn2)Cc2nccn2C1` (centres undefined), the activity change, negative = inhibition is -70.8% (active).

Turning to `Cc1cccnc1CN(C)C(=O)c1cc(CN2CCC(Cc3ccccc3)CC2)on1`, the activity change, negative = inhibition was 9.1% (inactive).

Turning to `C[C@H](CO)N1C[C@H](C)[C@@H](CN(C)Cc2ccncc2)OCCCC[C@H](C)Oc2ccc(NS(=O)(=O)c3ccc(Cl)cc3)cc2C1=O`, the activity change, negative = inhibition is -94.1% (active).

Regarding `COCc1ccc(C(=O)Nc2ccc3nc(C)[nH]c3c2)o1`, the activity change, negative = inhibition is -55.3% (inactive).

Regarding `CCOCCn1nc(C)cc1C(=O)N1CCCC2(CNC(=O)O2)C1` (centres undefined), the activity change, negative = inhibition was -0.947% (inactive).

With `CCC(=O)Nc1ccc(-c2nc(Cn3cccn3)c(C)o2)cc1`, the activity change, negative = inhibition was 61.8% (inactive).

For `CC(C)NC(=O)COc1cccc(-c2nc(Nc3ccc4[nH]ncc4c3)c3ccccc3n2)c1`, the activity change, negative = inhibition is -76.1% (active).

Take `O=C(CC1Nc2c3ccccc3nc(=S)n2C1=O)N1CCN(c2ccc(Cl)cc2)CC1` (centres undefined): the activity change, negative = inhibition is -16.2% (inactive).

On to `COc1ccc(-c2nc3ccccc3n2-c2cc(C(C)(C)C)c(O)c(C(C)(C)C)c2)cc1`, for which the activity change, negative = inhibition was -86.1% (active).

As to `CCOC(=O)c1nc(N2CCC(c3ccccc3)C2)c2ccccc2n1` (centres undefined), the activity change, negative = inhibition is 11.8% (inactive).

`Cc1ccc(C2c3[nH]c4ccccc4c3CCN2C(=O)c2cccc(C)c2)cc1` (centres undefined): the activity change, negative = inhibition was 226% (inactive).

For the molecule `COc1ccc2c3c(n(C)c2c1)[C@H](CO)N(Cc1ccccc1Cl)CC31CN(C(=O)CN(C)C)C1`, the activity change, negative = inhibition was -29.5% (inactive).

As for `CC(C(=O)NCc1ccccc1F)N(c1ccccc1)S(C)(=O)=O` (centres undefined), the activity change, negative = inhibition was 12.1% (inactive).

On to `CCc1[nH]c2c(CNS(=O)(=O)N(C)C)cc(C)cc2c1C`, for which the activity change, negative = inhibition is -4.66% (inactive).

Turning to `CCN(CC)C(=O)[C@@H]1C[C@H](N)CN1C(=O)Cc1ccc(F)c(C)c1`, the activity change, negative = inhibition was 3.3% (inactive).

For `COCC1CCN(c2nc(C(C)(C)C)nc3c2cnn3C)C1` (centres undefined), the activity change, negative = inhibition was -12.1% (inactive).

For `c1cncc(-c2nc3c(c(NCCC4CCOC4)n2)CCNC3)c1` (centres undefined), the activity change, negative = inhibition is -9.13% (inactive).

Regarding `CC1CCN(c2ncnc3c2cnn3CC(=O)Nc2cc(F)cc(F)c2)CC1`, the activity change, negative = inhibition is -68.2% (inactive).

For the molecule `COc1ncccc1CN1CCc2[nH]cnc2C1Cc1ccccc1` (centres undefined), the activity change, negative = inhibition is -52.3% (inactive).

Take `O=C(c1cccs1)N1CCn2c(Cn3cccn3)cnc2C1`: the activity change, negative = inhibition was 3.34% (inactive).

On to `CCc1nnc(CN(CC)C(=O)c2cccc(-c3ccc(C)o3)c2)o1`, for which the activity change, negative = inhibition is 0.889% (inactive).

On to `C=CCOCC12CCCOC1CCN(S(=O)(=O)c1cccnc1)C2` (centres undefined), for which the activity change, negative = inhibition is 40.1% (inactive).

As to `Cc1nc(C)n(C(=O)N2CCOCC2)n1`, the activity change, negative = inhibition is -8.09% (inactive).

On to `O=C(Cc1ccccn1)N1[C@@H]2CNc3ccccc3[C@@H]2[C@@H]1CO`, for which the activity change, negative = inhibition was 1.07% (inactive).

`C[C@@H]1COCCN1c1cc(C2(S(C)(=O)=O)CC2)nc(-c2cccc3[nH]ccc23)n1`: the activity change, negative = inhibition is -82.8% (active).

`Cc1ccc(C(=O)N2CCC3(CC2)C(=O)N(C)CCN3CC2CC2)cn1`: the activity change, negative = inhibition is 1.05% (inactive).

On to `O=C(COc1ccc(C(=O)c2ccccc2)cc1)NC1CCN(Cc2ccccc2)CC1`, for which the activity change, negative = inhibition was 25.7% (inactive).

Consider `COc1cc2c(cc1CNCC(=O)Nc1ccc(C)cc1C)OCCO2`, for which the activity change, negative = inhibition was -7.55% (inactive).

Take `CNC1(c2nnnn2CCOC(=O)Nc2ccc(Cl)cc2)CCCC1`: the activity change, negative = inhibition is 93.6% (inactive).

With `C=CCC1(O)C(C)C(c2ccccc2)N(C)C(c2ccccc2)C1C` (centres undefined), the activity change, negative = inhibition is -91.3% (active).

`CC1=NOC(C)(CNC(=O)c2csc(-c3cccs3)n2)C1` (centres undefined): the activity change, negative = inhibition was -3.52% (inactive).
